Experimental data published in PubChem BioAssay (NCI).
The panel holds about 83,000 compounds, 20% with a hit somewhere; the sample as a whole holds those more often.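 The test compound was applied at a single concentration to cells in 96-well plates for 48 hours, and percent growth was recorded.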 Values without a mark were called inactive. Activity calls are given as the source filed them. How the source made its calls: active means growth percent below 10; inactive means the rest.

Experiments:
Assay in all cases: NCI-60 one-dose screen, 48 h (100 = growth as untreated, 0 = no growth, -100 = all killed)
Conditions in all cases: 10 µM unless noted
DU-145 prostate = test system: DU-145 prostate
K-562 leukemia = test system: K-562 leukemia
MALME-3M melanoma = test system: MALME-3M melanoma
MDA-MB-231 breast = test system: MDA-MB-231 breast
RXF 393 renal = test system: RXF 393 renal
SF-268 CNS = test system: SF-268 CNS
SF-295 CNS = test system: SF-295 CNS
SF-539 CNS = test system: SF-539 CNS
UACC-257 melanoma = test system: UACC-257 melanoma
M14 melanoma = test system: M14 melanoma
HCT-15 colon = test system: HCT-15 colon
HT29 colon = test system: HT29 colon
SNB-75 CNS = test system: SNB-75 CNS
SNB-19 CNS = test system: SNB-19 CNS
U251 CNS = test system: U251 CNS
PC-3 prostate = test system: PC-3 prostate
SK-MEL-5 melanoma = test system: SK-MEL-5 melanoma
UACC-62 melanoma = test system: UACC-62 melanoma
LOX IMVI melanoma = test system: LOX IMVI melanoma
SK-MEL-28 melanoma = test system: SK-MEL-28 melanoma

Row | SMILES | growth (DU-145 prostate) [%] | growth (K-562 leukemia) | growth (MALME-3M melanoma) | growth (MDA-MB-231 breast) | growth (RXF 393 renal) | growth (SF-268 CNS) [%] | growth (SF-295 CNS) [%] | growth (SF-539 CNS) [%] | growth (UACC-257 melanoma) | growth (M14 melanoma) | growth (HCT-15 colon) [%] | growth (HT29 colon) [%] | growth (SNB-75 CNS) [%] | growth (SNB-19 CNS) [%] | growth (U251 CNS) [%] | growth (PC-3 prostate) [%] | growth (SK-MEL-5 melanoma) [%] | growth (UACC-62 melanoma) [%] | growth (LOX IMVI melanoma) | growth (SK-MEL-28 melanoma) [%]
1 | CCOC(=O)c1nn(C2CCCCO2)c2ccc(NS(=O)(=O)c3ccc(C)cc3)cc12 (stereo not given) | 106 | 82.8% | 102% | 94.2% | 119% | 96.2 | 99.7 | 105 | 97% | 101% | 105 | 102 | 80.5 | 99.6 | 90.6 | 92.6 | 98.7 | 86.6 | 99.3% | 101
2 | CC(=O)n1cc(C=O)c2ccccc21 | 104 | 87.3% | 102% | 113% | 113% | 102 | 101 | 104 | 94.7% | 102% | 106 | 97.7 | 81.7 | 100 | 86.3 | 93.5 | 97.2 | 94.2 | 93.8% | 105
3 | CCOC(=O)c1nn(C2CCCCO2)c2ccc(NC(=O)Cn3nnc4ccccc43)cc12 (stereo not given) | 104 | 91.3% | 105% | 96.4% | 125% | 101 | 99.3 | 100 | 100% | 102% | 95.9 | 115 | 78.6 | 86.5 | 96.4 | 110 | 99.1 | 99.9 | 96.5% | 106
4 | [2H]C1([2H])CCN(C(=O)C2CC2)c2cc(NS(=O)(=O)c3ccc(-c4cccc(C(N)=O)c4)cc3)ccc21 | 72 | 20.7% | 39.6% | 42.3% | 48.4% | 51.9 | 19.8 | 23.4 | 47.7% | 86.4% | 90.7 | 13.6 | 11.3 | 41.2 | 29.8 | 34.2 | 15.4 | 21.4 | 39.2% | 43.9
5 | Cc1ncc(C(=O)Nc2ccc(CN3CCN(C)CC3)c(C(F)(F)F)c2)cc1C#Cc1c(N)ncc2ccc(C#N)cc12 | 27.7 | 4.11% (active) | -34.3% (active) | -12.5% (active) | -45% (active) | 42.1 | 74.4 | 48.4 | -1.39% (active) | -12% (active) | 28 | 11.9 | 56.4 | 77.5 | 68.5 | 48.7 | 16.2 | 22.5 | -62.4% (active) | 23.7
6 | O=C(O)c1ccccc1C(F)(F)F | 102 | 102% | 103% | 95.3% | 102% | 96.3 | 95.6 | 93.7 | -1.89% (active) | 93.4% | 104 | 107 | 77.1 | 99.1 | 96.5 | 99.7 | 105 | 95 | 81.2% | 121
7 | COc1cc2c(cc1OC(C)=O)C(=O)CCCC2 | 128 | 186% | 93.3% | 112% | 94.2% | 107 | 107 | 90.9 | 86.7% | 87.9% | 83 | 96.5 | 54.2 | 109 | 94.4 | 87.5 | 90.1 | 105 | 95.6% | 95.2
8 | CCN=Cc1c(O)c(O)c(C(C)C)c2cc(C)c(-c3c(C)cc4c(C(C)C)c(O)c(O)c(C=NCC)c4c3O)c(O)c12 | 53 | 16.4% | 75.1% | 50.5% | 68.2% | 44.7 | 29.5 | 55.2 | 85.2% | 61.6% | 23.2 | 25 | 57.7 | 27.3 | 25.8 | 29.4 | 95.4 | 76.8 | 39.1% | 74.9
